Each structure is given as a SMILES string. The campaign covered roughly 52,000 compounds. About 4,300 (8.3%) were called active. This is one part of a sample in which actives are shown more often than they occur. Cut-off read from the data, not from the text of the source: active = survival mostly below about 52% (no sharp cut-off); inactive = mostly above about 56%.

The assay has as its system DeltatarO mutant. As to the kind of experiment: growth inhibition of S. aureus wild type versus tarO mutant, primary screen, teichoic acid synthesis inhibitors, RN4220, OD600 (AID 463173). To be noted: OD600, 18 h, active compounds read low, screened at 18.75 µg/mL (by protocol).
As to `Cc1ccc2onc(CNC(=O)NCc3cccc(Cl)c3)c2c1`, the survival is 72% (inactive).

Consider `Oc1ccc(NCc2ccc(OCc3ccccc3Cl)cc2)cc1`, for which the survival was 35% (active).

Take `CC1CCCN(CCCNC(=O)c2cc3c(Cl)nc4ccccc4c3s2)C1` (configuration not stated): the survival was 125% (inactive).

For `Cc1ccc(Cl)cc1N1CCN(C(=O)Cn2ncc3c4ccccc4n(C)c3c2=O)CC1`, the survival is 54% (inactive).

On to `COc1ccc(N2CCN(C(=O)c3ccc(NC(=O)c4nsc5ccccc45)cc3)CC2)cc1`, for which the survival is 84% (inactive).

Regarding `CC(=O)N1CCN(C(=O)C(=O)Nc2c3c(nn2-c2ccc(Cl)cc2)CSC3)CC1`, the survival was -1% (active).

`COc1ccc(CNC(=O)CCc2cn(C)c3ccccc23)cc1`: the survival was 57% (inactive).

As to `CCOC(=O)c1cc(-c2ccccc2)nn1Cc1ccccc1`, the survival is -12% (active).

For `Cc1ccc(S(=O)(=O)C(CNS(=O)(=O)c2cc(F)ccc2F)c2cccs2)cc1` (configuration not stated), the survival is 64% (inactive).

Turning to `CC(=O)Nc1ccc(NC(=O)c2cc(-c3ccc4c(c3)OCCO4)on2)cc1`, the survival is 118% (inactive).

For `Cc1c(C)n(Cc2ccccc2)c2ccc(C(=O)N3CCN(c4ccccc4F)CC3)cc12`, the survival is 80% (inactive).

`O=c1c(-c2ccc(Cl)cc2)c(C(F)(F)F)oc2c(CN3CCCCC3)c(O)ccc12`: the survival is 134% (inactive).

Consider `CN1CCN(C(CNC(=O)c2ccccc2)c2ccc3c(c2)OCO3)CC1` (configuration not stated), for which the survival was 76% (inactive).

As to `Cc1ccc(NC(=S)N(Cc2ccco2)Cc2cc3cc(C)c(Cl)cc3[nH]c2=O)cc1`, the survival was 82% (inactive).

Consider `COc1ccccc1N1CCN(C(=O)C(CCSC)NS(=O)(=O)c2ccc3c(c2)oc(=O)n3C)CC1` (configuration not stated), for which the survival is 87% (inactive).

As to `CC1CCCCN1C(=O)CSc1nc2ccccc2c(=O)[nH]1` (configuration not stated), the survival is 82% (inactive).

Take `CCOc1ccc(N2CC(NC(=O)C3CCCCC3)CC2=O)cc1` (configuration not stated): the survival is 75% (inactive).

Regarding `CCCn1c(=O)c2sccc2n2c(CCCC(=O)Nc3ccc(C)c(F)c3)nnc12`, the survival is 88% (inactive).

Regarding `COc1cccc(-c2cc(C(=O)N3CCN(c4ccc(F)cc4)CC3)no2)c1`, the survival is 44% (active).

As to `O=C1c2ccccc2-c2onc3c(Br)cc(NC4CCCCC4)c1c23`, the survival is 101% (inactive).

In the case of `O=S(=O)(CCN1CCOCC1)c1ccc(Oc2ccc(S(=O)(=O)CCN3CCOCC3)cc2)cc1`, the survival is 70% (inactive).

Turning to `O=C(Nc1sc2c(c1C(=O)NCc1ccccc1)CCCC2)c1cc(=O)c2ccccc2o1`, the survival is 67% (inactive).

Consider `c1ccc(Cn2nnnc2C(c2cccs2)N(Cc2cccnc2)Cc2ccco2)cc1` (configuration not stated), for which the survival was 64% (inactive).

Consider `CCOC(=O)c1cnc(NCc2ccc(OC)cc2OC)c2ccccc12`, for which the survival is 86% (inactive).

For the compound `COC(=O)c1cccnc1-n1c(=O)c2cccnc2n(CC(=O)Nc2c(C)cc(C)cc2C)c1=O`, the survival was 82% (inactive).

For the compound `Cn1c(=O)c2c(nc(SCC(=O)Nc3ccccc3)n2Cc2ccccc2F)n(C)c1=O`, the survival was 43% (active).

On to `O=C(COc1ccc(S(=O)(=O)NC2CCCCC2)cc1)Nc1ccc(C(F)(F)F)cc1`, for which the survival is 64% (inactive).

`COc1cccc(OC)c1C(=O)Nc1ccc2c(c1)N(C(C)=O)CCC2`: the survival is 78% (inactive).

As to `COc1cccc(/C=N/NC(=O)c2cccc(C)c2)c1O`, the survival is 2% (active).

With `CCc1ccc(C(=O)c2cn(CC(=O)Nc3ccc(OC)cc3)c3cc4c(cc3c2=O)OCO4)cc1`, the survival is 81% (inactive).

For `COc1cc(C2Nc3ccccc3-c3cc(C)nn32)ccc1O` (configuration not stated), the survival is 121% (inactive).

Consider `Cc1ccc(Cn2c(CNC(=O)Cc3cccc([N+](=O)[O-])c3)nc3cccnc32)cc1`, for which the survival was 70% (inactive).

For `Cc1ccc(CCNC(=O)c2c(C)oc3ncn(CC(C)C)c(=O)c23)cc1`, the survival is 119% (inactive).

For `CCc1c(CN2CCN(c3ccccc3F)CC2)csc1C`, the survival is 32% (active).

`Cc1ccc(CNS(=O)(=O)c2ccc(-c3cnc(C4CC4)o3)cc2)cc1`: the survival was 76% (inactive).

Consider `Cc1cccc(NC(=O)CSc2nnc3scc(-c4ccccc4)n23)c1`, for which the survival is 40% (active).

As for `COc1ccc(C2C(C(=O)Nc3ccccc3)=C(C)Nc3nc(-c4ccccc4)nn32)cc1OC` (configuration not stated), the survival was 85% (inactive).

With `CCc1ccc(CNC(=O)c2ccc3c(c2)nc2n3CCCCC2)cc1`, the survival was 79% (inactive).

For `Cc1ccc(C(=O)CSc2nnnn2C2CCCC2)cc1C`, the survival is 67% (inactive).

In the case of `COc1cccc(NC(=O)CC2NCCNC2=O)c1` (configuration not stated), the survival was 84% (inactive).

For the compound `CC1=CC(C)(C)N(CC(=O)c2ccccc2)c2ccc(C)cc21`, the survival is 97% (inactive).

On to `CC(Oc1ccc(F)cc1)C(=O)Nc1cc(-c2ccc(F)c(F)c2)no1` (configuration not stated), for which the survival is 59% (inactive).

Regarding `CCS(=O)(=O)Nc1ccc(-c2cn3ccsc3n2)cc1`, the survival was 17% (active).

As to `CCN(c1ccccc1)S(=O)(=O)c1nnc(NC(=O)C2CCCCC2)s1`, the survival was 48% (active).

In the case of `Nc1nnc(CCN2C(=O)CSC2=O)s1`, the survival is 95% (inactive).

For `CCOC(=O)c1ccc(OCC2c3cc(OC)c(OC)cc3CCN2C(=O)Cc2ccc(F)cc2)cc1` (configuration not stated), the survival is 68% (inactive).

Take `Cc1ccc(F)cc1NC(=O)CCc1c(C)nn(-c2ccc(N3CCCC3)nn2)c1C`: the survival was 78% (inactive).

As to `CCN1/C(=C2\C(=O)N(c3ccc(Cl)cc3)N=C2C)C=Cc2ccccc21`, the survival was 68% (inactive).

As for `Cc1cc(Cl)ccc1NC(=O)CS(=O)(=O)c1cccc2nsnc12`, the survival is 125% (inactive).

Turning to `Cc1ccc(CN2C(=O)c3ccccc3Sc3ccc(C(=O)NCc4ccco4)cc32)cc1`, the survival was 81% (inactive).

On to `COc1cccc2c1Oc1ncccc1N(C(=O)CCC(=O)NCc1ccc(C)cc1)C2`, for which the survival was 81% (inactive).

As for `Cc1cccc(N2CCN(C(=O)c3ccc(CS(=O)c4cccc(Cl)c4)o3)CC2)c1C` (configuration not stated), the survival is 51% (active).

On to `COc1ccccc1CNC(=O)CCc1c(C)nc2cc(-c3ccccc3OC)nn2c1C`, for which the survival was 58% (inactive).

Regarding `CCOc1ccc(-n2nc(CO)c(C(=O)NCc3cccc(OC)c3)n2)cc1`, the survival was 41% (active).

Take `CCOC(=O)c1cnc2cc(Cl)c(OC)cc2c1Nc1ccc(Br)cc1C`: the survival is 102% (inactive).

Take `COCCn1c(C)cc(O)c(C(c2ccc(F)cc2)N2CCN(c3ccccc3)CC2)c1=O` (configuration not stated): the survival was 47% (active).

Turning to `CCCn1ccc2c(OCC(=O)Nc3ccccc3C(=O)OCC)cccc2c1=O`, the survival was 94% (inactive).

As for `Cc1ccc(NC(=O)CSc2nc(=O)n(Cc3ccncc3)c3c2CCC3)cc1Cl`, the survival was 80% (inactive).

`COc1ccc(CNS(=O)(=O)c2cnc(N)nc2)cc1`: the survival is -2% (active).

Regarding `CCCCN(CCCC)CCCNC(=O)c1ccc2nc(N3CCCCC3)sc2c1`, the survival is 102% (inactive).

For `O=C(c1ccc(Cl)cc1)N1CCC(c2ccncc2)CC1`, the survival is 87% (inactive).

As for `O=c1cc(O)c2ccccc2[nH]1`, the survival was 75% (inactive).

For the compound `O=C(Cc1ccc(F)cc1)Nc1nnc2n1CCS2`, the survival is 52% (active).

For the compound `O=C(NC1CCCC1)c1c[nH]c2ccc(S(=O)(=O)Nc3cccc(C(F)(F)F)c3)cc2c1=O`, the survival was 16% (active).

On to `CCN(CC)C(=O)Cn1ncc2c([nH]c3ccccc32)c1=O`, for which the survival was 118% (inactive).

Take `CCC(C)NC(=O)CSc1nc(-c2ccc(F)cc2)cc(C(F)(F)F)n1` (configuration not stated): the survival is 86% (inactive).

Take `CCCCOc1ccc(C(=O)NCCc2csc(-c3cccc(F)c3)n2)cc1`: the survival is 96% (inactive).

For `COC(=O)c1ccccc1NC(=O)c1cn2c3c(ccc(Cl)c3c1=O)OC(C)C2` (configuration not stated), the survival is 84% (inactive).

Turning to `COc1cc(NC(=O)Cn2cc(C(=O)c3ccc(F)cc3)c(=O)c3ccc(C)nc32)cc(OC)c1`, the survival was 74% (inactive).

On to `Cc1ccc(NC(=O)Cn2c(-c3cncs3)nc3ccccc32)c(Br)c1`, for which the survival is 63% (inactive).

Consider `COc1ccc(N2CCN(C(=O)c3ccc4c(c3)N(Cc3ccc(F)cc3)C(=O)c3ccccc3S4=O)CC2)cc1` (configuration not stated), for which the survival is 116% (inactive).

Take `COc1ccc(NC(=O)c2cn(-c3ccccc3)nc2-c2ccc(C)cc2)cc1`: the survival was 63% (inactive).

In the case of `CCOC(=O)c1c(C)[nH]c(C)c1S(=O)(=O)N(C)CC(=O)Nc1cccc(Cl)c1C`, the survival was 73% (inactive).

On to `COc1ccc(N2CCN(C(CNC(=O)C(=O)NCc3ccc(C)cc3)c3cccnc3)CC2)cc1` (configuration not stated), for which the survival was 61% (inactive).

`Cc1ccc2c(c1)-c1c(cnn1CC(=O)N1CCN(c3ccccc3F)CC1)CO2`: the survival was 73% (inactive).

On to `CC1CCc2c(sc3nnn(Cc4ccccc4Cl)c(=O)c23)C1` (configuration not stated), for which the survival was 13% (active).

With `CCCCNC(=O)Cn1cnc2sc(C)c(S(=O)(=O)N3CCN(c4ccccc4OC)CC3)c2c1=O`, the survival is 86% (inactive).

For `O=C(CSc1nc(-c2ccco2)cc(C(F)(F)F)n1)N1CCCC1`, the survival was 79% (inactive).

Turning to `CCCC(=O)C1=C(O)C(C(=O)OC)C(C)(C)CC1=N` (configuration not stated), the survival is 95% (inactive).

In the case of `C=CCNC(=O)CN1CCC(n2nnc3cc(C(F)(F)F)ccc32)CC1`, the survival is 79% (inactive).

For the compound `COc1cc(CN2CCc3nc(Nc4ccc5c(c4)OCCO5)ncc3C2)cc(OC)c1OC`, the survival was 91% (inactive).

For `O=C1Nc2ccc(S(=O)(=O)Nc3ccccc3O)c3cccc1c23`, the survival was 62% (inactive).

As for `COCCNC(=O)C(=O)Nc1c2c(nn1-c1ccccc1)CS(=O)(=O)C2`, the survival is 92% (inactive).

With `Cc1ccc(NC(=O)Cn2nc(N3CCN(c4ccccc4)CC3)ccc2=O)cc1F`, the survival was 83% (inactive).

As to `Cc1ccc(-c2nnc(NC(=O)c3ccc4c(c3)OCCO4)o2)c(C)c1`, the survival was 96% (inactive).

Regarding `COC(=O)c1ccccc1NC(=O)NCCc1c(C)nn(C)c1C`, the survival is 86% (inactive).

Regarding `Cc1ccc(-n2nc(C)c3c(C(=O)NCCc4ccc(S(N)(=O)=O)cc4)cc(C)nc32)cc1`, the survival was 118% (inactive).

These data come from PubChem BioAssay AID463173 (ICCB-Longwood Screening Facility, Harvard Medical School, 2010).
